The list is not random: actives were taken first. Their share in the collection is about 19%.
HT1080 IDH1KD tx – toxicity to HT-1080 IDH1 knockdown cells (counter line); HT-1080 IDH1 knockdown viability, ATP luminescence, 48 h; Potency, µM (doses to about 46.1 µM), for the others: at the top dose activity, negative = toxicity, hits mostly cytotoxic; 2% of 360,000 active; AID 686971;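 further: potency means the concentration at half of the fitted maximal effect; 0% = DMSO wells and -100% = cell-free medium wells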
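After a 2 h attachment period, IDH1KD HT-1080 cells took pin-transferred compound for 48 h at 37 °C; ATP-based luminescence after 10 min room-temperature reagent incubation reported viability.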
IL-1B inflam inh – inflammasome signaling inhibition, IL-1 beta readout. AID 743279. THP-1 LPS/ATP IL-1B secretion, AlphaLISA, 16 h; hits give low values. 4.7% of 360,000 active. activity change, % at 57.5 µM; in the data active means activity change below about -50%; inconclusive means mostly about -30% to -49%
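THP-1 cells pretreated 1 hr with compounds (up to 57.5 uM final), then stimulated with LPS (250 ng/mL final) plus ATP (1.25 mM final); secreted IL-1B measured by AlphaLISA after 16 hr, decreased signal indicating inhibition.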
ELG1 repair inh – inhibitors of ELG1-dependent DNA repair in HEK293T cells; 2.3% of 330,000 active; HEK293T ELG1-luciferase reporter, luminescence, 16 h; DNA damage induced by 5-fluorouridine; Potency, µM (highest dose often 46.1 µM), for inactives: at the top dose activity change, negative = inhibition, most hits filed as inhibitors; AID 504467; further: potency means the concentration at half of the fitted maximal effect; nearly all actives have a fitted effect of over 55% in size
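Step one: seed 2,000 cells per well. Step two: pin-transfer compound or DMSO alongside 5-fluorouridine. Step three: incubate 16 hr, 37 °C, 5% CO2. Step four: add ONE-Glo, wait 30 min, read luminescence.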
DT40 TDP1 CPT – growth inhibition of DT40 Tdp1-/-;hTDP1 cells with camptothecin (screen for TDP1 inhibitors); chicken DT40 Tdp1-/-;hTDP1 cells + 20 nM CPT, ATP luminescence, 48 h; Potency, µM (series often up to 46.2 µM), without a hit: at the top dose activity change, negative = growth inhibition, most hits filed as inhibitors; 12% of 420,000 active; further: potency means the concentration at half of the fitted maximal effect; nearly all actives have a fitted effect of over 55% in size
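Cell growth measured by CellTiter-Glo luminescence after a minimum 48 h, 37 C compound exposure with 20 nM CPT in Tdp1-knockout DT40 cells stably expressing hTDP1, seeded 400/well; qHTS titration format.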
HT1080-NT tox – kills 2HG-producing HT-1080-NT fibrosarcoma cells. HT-1080-NT fibrosarcoma viability, CellTiter-Glo ATP luminescence, 48 h. Potency, µM (titrated, usually from 46.1 µM), for the others: at the highest dose activity, negative = less viability, most hits filed as cytotoxic. 1.6% of 360,000 active;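 further: NT is the 2HG producing partner of a matched IDH1 knockdown line; potency means the concentration at half of the fitted maximal effect; 0% = DMSO-treated cells and -100% = media-only wells without cells; nearly all actives have a fitted effect of over 55% in size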
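Viability by CellTiter-Glo luminescence after 48 h compound exposure at 37C of HT-1080-NT cells (750/well, RPMI, 5% FBS). % activity scaled between DMSO wells and medium-only wells, then curve-fitted and categorized by curve class.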
TDP1 cell noCPT – qHTS for Inhibitors of human tyrosyl-DNA phosphodiesterase 1 (TDP1): qHTS in cells in absence of CPT; 15% of 420,000 active; Potency, µM (series often up to 46.2 µM), for inactives: at the top dose activity change, negative = growth inhibition, hits mostly inhibitors; DT40 Tdp1-/- hTDP1 cells, no CPT, ATP luminescence, 48 h; AID 686978, 2013; further: potency means the concentration at half of the fitted maximal effect; nearly all actives have a fitted effect of over 55% in size
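Chicken DT40 Tdp1-/- cells complemented with human TDP1, screened without camptothecin (DMSO vehicle only), 400 cells/well. Compounds pin-transferred, cells incubated at 37 °C for at least 48 hr. Growth read as ATP-dependent luminescence (CellTiter-Glo, 30 min at RT).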
Starred values were filed as active, the others as inactive; ? = inconclusive; · = no result given; [ ] = dose if it differs, or a comment. Unless noted, the call rests on the fitted dose curve; in most records, active means well fitted curve in the direction sought with a large enough effect; inconclusive means small, poorly fitted or top-dose-only effect, or another doubt; inactive means no such curve, though single readings can be large; an effect the other way counts as inactive or inconclusive. Unless noted, on the % scale 0 is the no-effect control and ±100 the full control effect.

SMILES | HT1080 IDH1KD tx | IL-1B inflam inh | ELG1 repair inh | DT40 TDP1 CPT | HT1080-NT tox | TDP1 cell noCPT
O=C(CCN1C(=O)/C(=C/c2ccc(Cl)cc2)SC1=S)Nc1cccc(C(=O)O)c1 | -0.2% | 10.7 | 0.6% | 0.8% | -12.5% | -12.5%
O=C(NCc1ccco1)c1cnn2c1NC(c1ccc(Br)cc1)CC2C(F)(F)F (configuration not stated) | ? | -28.5 | ? | 4.11µM* | ? | 4.11µM*
Cc1[nH]c2ccc(C(=O)N3CCN(c4ccccn4)CC3)cc2c1C | 1.4% | -10.3 | -6.6% | -28.8% | 5.8% | -9.8%
COCCn1c(SCC(=O)N2CC(C)OC(C)C2)nc2c([nH]c3ccccc32)c1=O (configuration not stated) | 0.0% | 36.0 | -9.4% | -20.0% | 2.3% | -20.6%
CCOC(=O)c1[nH]c(C)c(C(=O)NCc2cccc(OC)c2)c1C | · | · | · | -2.9% | · | -22.4%
CCOC(=O)N1CCc2c(sc3c2c(=O)n(Cc2ccccc2)c(=O)n3Cc2c(F)cccc2Cl)C1 | · | · | · | 13µM* | · | 18.4µM*
CCc1cc[n+](C(C(=S)Nc2cccc(C)c2)=C([O-])c2ccc(C)c([N+](=O)[O-])c2)cc1 | -0.3% | -17.6 | · | 16.4µM* | -2.2% | ·
Cc1c(OCC(=O)NCCN2CCOCC2)ccc2c(-c3ccccc3)cc(=O)oc12 | 0.5% | 14.8 | 14.9% | 7.0% | 7.7% | ?
COc1ccc(CNS(=O)(=O)c2ccc3c(c2)CCN3C(=O)C2CC2)cc1 | -8.6% | 16.5 | ? | ? | -25.6% | ?
CC(C)C[C@H](NC(=O)N1CCn2c1nc1ccccc12)C(=O)N[C@H](Cc1ccccc1)C(=O)O | 1.9% | 4.0 | 17.1% | 2.9% | 10.5% | 12.1%
O=C(O)C1CC=CCC1C(=O)N1CCN(c2nc(-c3ccccc3)c3ccccc3n2)CC1 (configuration not stated) | -21.8% | -63.4* | 20.2% | 18.4µM* | -5.5% | ?
CCC(C)NC(=O)c1ccccc1-c1nc2ccccc2[nH]1 (configuration not stated) | 10.1% | 15.0 | 3.6% | 10.3% | 1.2% | 1.4%
CCN1C(=O)[C@H]2[C@@H](c3ccc(C)cc3)N[C@]3(CCCN(Cc4ccc(Cl)cc4)C3=O)[C@H]2C1=O | -0.6% | 14.5 | · | ? | 3.8% | 20.6µM*
O=C(NC[C@H](O)c1ccccc1)c1ccccc1 | · | · | · | -13.0%[9.04 µM] | · | -9.1%[9.04 µM]
CN1CCC(CO)(Cc2ccccc2)CC1 | 17.6% | 10.9 | -12.0% | 20.0% | 3.2% | 5.6%
O=C(COc1ccccc1)Nc1ccncc1 | -0.7% | 15.4 | -5.3% | 10.9% | -8.7% | -9.3%
CCN1CCc2nc3sc(C(=O)N4CCc5ccccc5C4)c(N)c3cc2C1 | -7.9% | -73.1* | 7.8% | ? | ? | ?
COc1ccc(-c2cc3nc(NCCN4CCCC4)n(C)c(=O)c3s2)cc1OC | -11.2% | -15.3 | · | ? | -28.7% | 18.4µM*
Cc1cccc(C(=O)OCC(=O)c2c(N)n(CC(C)C)c(=O)n(C)c2=O)c1O | -27.3% | -3.2 | ? | 23.1µM* | ? | 23.1µM*
COc1ccccc1CCNC(=O)c1c(N)[nH]c(C(=O)c2ccccc2)c1-c1ccc(Br)cc1 | 5.3% | 6.3 | · | ? | 22.8% | ?
Cn1c(NCCc2ccncc2)nc2cc(-c3cccc(Cl)c3)sc2c1=O | 23.3% | 14.3 | · | -16.3% | 1.4% | -14.1%
OC(c1ccc(F)cc1)c1nc(-c2ccncc2)cs1 (configuration not stated) | ? | 60.9 | · | 7.31µM* | -14.4% | 7.31µM*
CC1=Nc2ccccc2/C1=C/c1ccc(N(C)C)cc1 | · | · | · | -95.5% | · | 17.8µM*
CC(CNC(=O)CCC(=O)N1CCOc2ccccc21)c1ccccc1 (configuration not stated) | 4.0% | -3.8 | -3.2% | ? | 19.8% | -25.7%
COc1ccc(Nc2c3c(nc4ccc(NC(=O)/C=C/c5cccc(OC)c5OC)cc24)CCCC3)cc1OC | · | · | · | 2.31µM* | · | 4.61µM*
SMILES | HT1080 IDH1KD tx | IL-1B inflam inh | ELG1 repair inh | DT40 TDP1 CPT | HT1080-NT tox | TDP1 cell noCPT
CC(C)(C)c1ccc(C(=O)NC2(C(F)(F)F)C(=O)Nc3c2c(=O)[nH]c(=O)n3-c2ccccc2)cc1 (configuration not stated) | · | · | · | 7.6% | · | 2.1%
COc1cccc(CC(=O)Nc2ncc(C)s2)c1 | -17.6% | -17.0 | ? | 8.2µM* | -8.5% | 14.6µM*
CCOc1ccc2nc(SCC(=O)NC3CCCCC3)[nH]c2c1 | -17.1% | -16.3 | -3.3% | -25.8% | -4.3% | ?
NS(=O)(=O)c1ccc(NC(=O)CSc2nnc3n2CCCCC3)cc1 | -0.7% | 7.0 | 0.0% | 12.8% | 7.4% | 6.8%
CCN(CC)CCCNC(=O)c1cnc(SC)nc1-c1ccccc1 | · | · | · | -2.7% | · | 3.2%
O=C(O)CSc1c(-c2ccccc2)c2cc(Cl)ccc2[nH]c1=O | -0.6% | 10.1 | 9.5% | -3.6% | -0.6% | -4.0%
COc1ccc(-c2noc(-c3ccc(N4CCCCC4)c([N+](=O)[O-])c3)n2)cc1 | · | · | · | 1.3% | · | ?
Cc1ccccc1OCC(=O)Nc1ccncc1 | -5.7% | 10.1 | ? | ? | -2.4% | 16.4µM*
O=C(N/N=C/c1c[nH]c2ccccc12)c1ccn(Cc2ccc(Cl)cc2Cl)n1 | -12.2% | -6.8 | -23.4% | -20.7% | -21.3% | ?
Cc1nn(-c2ccccc2)c(Cl)c1/C=N/Nc1nc2ccccc2n1C | ? | 6.2 | ? | 25.9µM* | -29.2% | 14.6µM*
COc1ccc(C(=O)/C=C/c2cn(CC(O)CN3CCN(C)CC3)c3ccccc23)cc1OC (configuration not stated) | 14.6µM* | · | ? | ? | 16.4µM* | ?
CN=C1S/C(=C\c2ccc(N3CCOCC3)c(F)c2)C(=O)N1C | 0.8% | 12.8 | -7.9% | ? | 1.4% | 14.6µM*
CCCCCCCCN1C(=O)[C@H](CC(=O)NCCCN2CCCC2=O)C[C@@]2(C(=O)OC)CC(C)(C)CC=C12 | ? | -24.7 | · | 13µM* | ? | 13µM*
FC(F)Sc1ccc(NC(=S)NC2CCCCC2)cc1 | ? | ? | ? | ? | ? | -24.8%
CC(=O)Nc1ccc(-c2ccnc3c2CC(C)(C(=O)NC(C)C)O3)cc1 (configuration not stated) | 3.9% | 6.8 | · | -11.4% | ? | -20.5%
COc1ccc(C(C(=O)NC2CCCCC2)N(C(=O)CCl)c2cccc(Cl)c2)cc1 (configuration not stated) | 1.64µM* | -110.2* | ? | 2.31µM* | 9.2µM* | 1.84µM*
CN(C)CCN(Cc1ccco1)C(=O)c1cc2c(s1)-c1ccccc1OC2 | · | · | · | 16.4µM* | · | 16.4µM*
COc1ccc(CNC(=O)COC(=O)c2cccn2C)cc1 | -4.7% | 7.8 | ? | 15.9% | -1.4% | 13.0%

Compound activity (PubChem BioAssay)
